# From the supplement of paper PMC9446081
# Screen size: about 39,000 compounds; about 220 (0.56%) showed activity. The sample holds actives, similar compounds and a random draw of the others, so the mix is not that of the screen. Unmarked numbers belong to inactive results.
# System: Escherichia coli K-12 BW25113
# Test: relative growth (OD600 normalised to plate interquartile mean) (fraction); higher = less growth inhibition, active = 0.2 or less
# Conditions: 50 µM; LB; incubation time: overnight (16-24 h)
# 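Also: Wild-type cells incubated without shaking, value is the mean of two biological replicates.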
row,SMILES,relative growth
1,O=C(C[C@@H]1CC[C@H]2[C@@H](COC[C@H](O)CN2C(=O)c2ccccc2F)O1)N1CCN(c2ccccc2)CC1,0.976
2,Cc1cc(-c2ccccc2)nc(-c2ccccc2)c1C,0.937
3,CN(C)C(=O)[C@H]1C[C@@H]2CCN(S(C)(=O)=O)C[C@H]2O1,0.988
4,C[C@@H]1CN([C@H](C)CO)C(=O)c2cc(NC(=O)C3CC3)ccc2O[C@@H]1CN(C)S(=O)(=O)c1ccccc1,0.987
5,CC(C)(C)CC(C)(C)c1ccc(OCCOCC[N+](C)(C)Cc2ccccc2)cc1.[Cl-],0.0469 (active)
6,C[C@H]1CN([C@@H](C)CO)C(=O)Cc2cc(NC(=O)NC3CCCCC3)ccc2O[C@H]1CN(C)Cc1ccc(Oc2ccccc2)cc1,1.03
7,C[C@H]1CN([C@@H](C)CO)C(=O)Cc2cc(NC(=O)Cc3ccccc3)ccc2O[C@@H]1CN(C)S(=O)(=O)c1ccccc1,0.993
8,CO[C@@]1(NC(=O)CSC[C@@H](N)C(=O)O)C(=O)N2C(C(=O)O)=C(CSc3nnnn3C)CS[C@@H]21,1
9,CN1CCN(C(=O)C[C@@H]2CC[C@H]3[C@@H](COC[C@@H](O)CN3Cc3ccc4c(c3)OCO4)O2)CC1,0.988
10,C[C@@H]1CN([C@H](C)CO)C(=O)c2cc(NC(=O)Nc3ccc(C(F)(F)F)cc3)ccc2O[C@@H]1CN(C)Cc1ccc(-c2ccccc2)cc1,0.996
11,CCC(=O)Nc1ccc(Cl)cc1,1
12,C/C=C/c1ccc2c(c1)O[C@@H](CN(C)Cc1ccc(C(=O)O)cc1)[C@@H](C)CN([C@@H](C)CO)S2(=O)=O,1.02
13,C[C@H](CO)N1C[C@H](C)[C@@H](CN(C)S(=O)(=O)c2ccc(F)cc2)Oc2ccc(NC(=O)c3ccncc3)cc2CC1=O,0.989
14,CN(C)CCN1CCc2ncc(Cn3cncn3)n2CC1,0.99
15,CC[C@@H](C)CCCC(=O)N[C@@H](CCN)C(=O)N[C@H](C(=O)N[C@@H](CCN)C(=O)N[C@H]1CCNC(=O)[C@H]([C@@H](C)O)NC(=O)[C@H](CCN)NC(=O)[C@H](CCN)NC(=O)[C@H](CC(C)C)NC(=O)[C@@H](CC(C)C)NC(=O)[C@H](CCN)NC1=O)[C@@H](C)O,0.262
16,CCn1nc(C(=O)O)c(=O)c2cc3c(cc21)OCO3,0.0537 (active)
17,C[C@H](CO)N1C[C@H](C)[C@H](CN(C)C(=O)Nc2ccc(C(F)(F)F)cc2)Oc2ccc(NS(=O)(=O)c3ccc(F)cc3)cc2C1=O,0.994
18,C[C@@H]1CN([C@H](C)CO)C(=O)CCCn2cc(nn2)CO[C@@H]1CN(C)Cc1ccc2c(c1)OCCN2C,1.02
19,Cc1ccc(S(=O)(=O)Nc2ccc3c(c2)C(=O)N([C@@H](C)CO)C[C@@H](C)[C@H](CN(C)C(=O)Cc2ccccc2)OCCCC[C@@H](C)O3)cc1,1.01
20,O=C(C[C@@H]1C=C[C@H](NC(=O)c2cnccn2)[C@H](CO)O1)NCc1ccccc1F,1.03

row,SMILES,relative growth
1,O=C(C[C@H]1C[C@@H]2c3cc(NS(=O)(=O)c4ccc(F)cc4)ccc3O[C@@H]2[C@@H](CO)O1)NCc1ccccn1,1.01
2,O=C(CN1CCNCC1)c1ccc(F)cc1,1
3,CNC[C@H]1Oc2ccc(NC(=O)CCN3CCOCC3)cc2CC(=O)N([C@@H](C)CO)C[C@@H]1C,0.977
4,CCCCCCCCCCCCC[N+](C)(C)Cc1ccccc1,0.0319 (active)
5,CC(=O)N[C@H](C)c1cn(C)nc1C,1.03
6,COc1ccc(NC(=O)Nc2ccc3c(c2)C(=O)N([C@H](C)CO)C[C@@H](C)[C@@H](CN(C)CC2CCCCC2)OCCCC[C@@H](C)O3)cc1,0.984
7,C[C@@H]1CN([C@H](C)CO)C(=O)c2cccc(NC(=O)Nc3cccc4ccccc34)c2O[C@H]1CN(C)S(=O)(=O)c1ccccc1,0.987
8,CC(C)NC(=N)NC(=N)Nc1ccc(Cl)cc1.Cl,0.965
9,CCS(=O)(=O)Nc1ccc2c(c1)C(=O)N(C)[C@@H]1CC[C@@H](CC(=O)NCc3ccc(OC)cc3)O[C@@H]1CO2,1.01
10,CCCCCCCCCCCCCCCC[N+](C)(C)CCN(Cc1ccc(OC)cc1)c1ncccn1,0.555
11,CO[C@@H]1CN(C)C(=O)c2cc(NS(=O)(=O)CC(F)(F)F)ccc2OC[C@@H](C)N(C(=O)c2ccc3c(c2)OCO3)C[C@H]1C,0.937
12,Nc1ccc(OCC(=O)N2CCOCC2)cc1,1.03
13,Cc1noc(C)c1S(=O)(=O)Nc1ccc2c(c1)C(=O)N([C@H](C)CO)C[C@@H](C)[C@H](CN(C)C(=O)NC1CCCCC1)O2,1.01
14,CC1=C(C(=O)O)N2C(=O)C(NC(=O)C(N)c3ccc(O)cc3)C2SC1 (centres undefined),0.986
15,Cc1cn([C@H]2C[C@H](O)[C@@H](CO)O2)c(=O)[nH]c1=O,1.03
16,CCCCCCCCCCCCCCCC[N+](C)(C)C,0.0755 (active)
17,CN(C)CCC=C1c2ccccc2COc2ccc(CC(=O)O)cc21.Cl,0.0442 (active)
18,COc1ccc(-c2cnc3c(c2)C(=O)N([C@H](C)CO)C[C@H](C)[C@@H](CN(C)S(=O)(=O)c2ccc(OC)cc2)O3)cc1,1
19,COc1cccc(S(=O)(=O)Nc2ccc3c(c2)[C@@H]2C[C@@H](CC(=O)N4CCCCC4)O[C@@H](CO)[C@@H]2O3)c1,0.993
